Experimental findings from PubChem BioAssay (NCI) are described below.

This is part of a sample that, as a whole, favours compounds with a hit. Of some 83,000 tested, about 20% had one in any assay.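 Cells were grown in 96-well plates and exposed to the test compound at a single concentration for 48 hours; results are reported as percent growth, with values below 10 considered active.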 Unmarked numbers belong to inactive results. Active and inactive are the calls of the source.

The subject of the assay is SK-MEL-28 melanoma. In words: NCI-60 one-dose screen, 48 h (100 = growth as untreated, 0 = no growth, -100 = all killed). The conditions noted are these: 10 µM unless noted.
Take `Cc1cc2nc3c4cc(Cl)ccc4n(CC(=O)NCCN(C)C)c3nc2cc1C`: the growth was -88.6% (active). As for `COc1cc(/C=C/C(=O)c2ccc(C)cc2)ccc1Oc1nc(NCCO)nc(N2CCOCC2)n1`, the figure is 76.6%; as for `O=C(N/N=C/c1ccc(Cl)s1)c1[nH]c2ccc(Br)cc2c1-c1ccccc1`, 61.6%. As for `NS(=O)(=O)c1cccc(Nc2nc(SCC(=O)c3ccc([N+](=O)[O-])cc3)nc3ccccc23)c1`, the figure is 60.3%. In the case of `Nc1c(C(=O)c2ccc(Br)cc2)oc2nc(-c3cnccn3)cc(-c3cccs3)c12`, the growth was 107%. Then `O=C(N/N=C/c1ccc([N+](=O)[O-])o1)c1[nH]c2ccc(Br)cc2c1-c1ccccc1`, with 55.9%. Then `O=C(N/N=C/c1ccc([N+](=O)[O-])s1)c1[nH]c2ccc(Br)cc2c1-c1ccccc1`, with 38.5%; and `C#Cc1nc(C2=C(C)C(O)/C(=N/O)C2)cs1` (centres undefined), with 111%; and `COc1cc(/C=C/C(=O)c2cc(OC)c(OC)c(OC)c2)ccc1OCc1ccccc1`, with 78.8%.

Turning to `CCCC(=O)NC(c1ccc(N(CC)CC)cc1)c1cc(C)c2cccnc2c1O` (centres undefined), the growth was 29.6%. As to `CN1CCc2c(sc3ncnc(N/N=C/c4ccc(Cl)c(Cl)c4)c23)C1`, the growth is 21.4%.

Consider `O=C(N/N=C/c1ccc[nH]1)c1[nH]c2ccc(Br)cc2c1-c1ccccc1`, for which the growth was 61.2%.

Take `COC(=O)C1CCCN(S(=O)(=O)/N=C2\NC(=O)NC2=C(Cl)Cl)C1` (centres undefined): the growth is 105%.

For `C=CCn1c(SCC(=O)c2ccccc2)nnc1-c1c[nH]c2ccccc12`, the growth was 105%.
